Only some compounds are listed: those with a hit (about 3.5% of all), similar ones and a draw of the others.
MITF primary: MITF inhibitors, primary screen, biochemical, AlphaScreen, human | Microphthalmia-associated transcription factor (Homo sapiens), O75030 | AlphaScreen MITF homodimerization, bead proximity signal | inhibition, % at 2.6 µM | 650,000 compounds, 0.91% hits | AID 1259374, 2018; in the data active = inhibition above about 50%;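 note: 0% = vehicle wells with protein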
GPR151 ag: activators of human GPR151, primary screen, cell-based, PathHunter beta-arrestin, luminescence. activation, % at 11.2 µM. PathHunter beta-arrestin GPR151 cells. 650,000 compounds, 1% hits; in the data active = activation above about 4.9%;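 note: 0% = median of compound wells and 100% = cells with positive control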
FBW7 activator: FBW7 E3 ligase activators, primary screen, biochemical, AlphaScreen, human; normalized activity (activation), % at 26.1 µM; 650,000 compounds, 0.13% hits; AlphaScreen FBW7–phospho-cyclin E peptide binding, activator screen; AID 1259310, 2017; in the data active = normalized activity above about 1.9%;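 note: purified mutant Fbw7 with reduced substrate affinity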
Target sequence (Q969H0 whole entry, looked up): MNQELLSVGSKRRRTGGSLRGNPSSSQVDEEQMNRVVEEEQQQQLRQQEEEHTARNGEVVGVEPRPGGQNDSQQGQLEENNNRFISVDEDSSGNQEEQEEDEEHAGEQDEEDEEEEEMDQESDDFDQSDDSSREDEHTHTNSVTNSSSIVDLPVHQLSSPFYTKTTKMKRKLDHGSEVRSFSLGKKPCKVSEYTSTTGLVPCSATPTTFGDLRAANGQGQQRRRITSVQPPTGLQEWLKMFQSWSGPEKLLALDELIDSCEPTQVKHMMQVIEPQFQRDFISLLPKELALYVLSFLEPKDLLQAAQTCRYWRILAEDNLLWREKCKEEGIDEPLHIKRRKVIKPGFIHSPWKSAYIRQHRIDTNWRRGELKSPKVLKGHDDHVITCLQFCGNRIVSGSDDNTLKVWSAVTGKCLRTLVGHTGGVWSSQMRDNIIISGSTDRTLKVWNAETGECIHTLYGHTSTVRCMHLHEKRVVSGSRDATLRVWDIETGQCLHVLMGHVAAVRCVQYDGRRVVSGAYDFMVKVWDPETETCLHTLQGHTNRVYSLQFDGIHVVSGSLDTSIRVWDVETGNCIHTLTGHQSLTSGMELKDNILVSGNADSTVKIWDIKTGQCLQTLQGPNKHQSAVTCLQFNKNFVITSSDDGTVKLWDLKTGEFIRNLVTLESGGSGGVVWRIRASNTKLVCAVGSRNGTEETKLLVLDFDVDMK
TEAD-YAP inh: TEAD-YAP interaction inhibition, primary screen, TEAD-YAP interaction inhibitor project, luminescence, HEK-TIYL cells; TEAD-Gal4/YAP UAS-luciferase luminescence; inhibition, % at 9.12 µM; 640,000 compounds, 1.4% hits; AID 1259422, 2018; in the data active = inhibition above about 32%;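 note: 0% = median of test compound wells and 100% = reference inhibitor wells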
MITF confirm: MITF inhibitors, retest of hits, confirmation, biochemical, AlphaScreen, triplicate. shares compounds with MITF primary. AlphaScreen MITF homodimerization, biotin/His-MITF beads. inhibition, % at 2.6 µM. 4,700 compounds, 16% hits. AID 1259372, 2018;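 active = inhibition above a cutoff derived from the DMSO control wells, cut at about 28% in these data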;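 note: 0% = MITF dimer wells with DMSO only; inhibitors lower the bead chemiluminescence by keeping MITF from dimerizing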
AlphaScreen DR: AlphaScreen optical interference compounds, dose response, counter-screen, biochemical, HTS; shares compounds with MITF primary; AlphaScreen optical interference counterscreen, cell-free; IC50, µM; 480 compounds, 6% hits; call rule not given here
AlphaScreen intf2: AlphaScreen optical interference compounds, counter-screen for MITF inhibitor project, biochemical, triplicate. shares compounds with MITF primary. LysRS AlphaScreen counterscreen, signal interference. inhibition, % at 2.6 µM. 4,700 compounds, 7.6% hits;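 active = inhibition above a cutoff derived from the DMSO control wells, cut at about 30% in these data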
Active calls of the source: *; . = no result shown.

SMILES	MITF primary	GPR151 ag	FBW7 activator	TEAD-YAP inh	MITF confirm	AlphaScreen intf2	others
NCc1c(Cl)cccc1-n1cccc1CO	7	-1	0	2	.	.
C=CCN(CC=C)CCOCCOc1ccccc1OCC	15	0	0	-20	.	.
CN(C)c1ccc(/C=C/CN2CCC(O)CC2)cc1	32	0	0	-8	.	.
O=[N+]([O-])c1cccc(CN2CCN(S(=O)(=O)c3ccc(F)cc3)CC2)c1	57*	0	0	-6	11	16
O=C(CNC1CCCCC1)Nc1ccccc1N1CCOCC1	55*	0	0	-7	7	14
Cc1ncc(CO)c(/C=N/NC(=O)c2ccc(Cl)cc2O)c1O	60*	1	0	-2	9	32*
COc1cccc(CN2CCN(C(=O)c3ccc(F)cc3)CC2)c1	60*	-2	0	7	52*	21	AlphaScreen DR=>5.3
CCNC(=O)c1ccc(CN2CCN(c3ccccc3)CC2)cc1	-14	-1	0	-1	.	.
COc1cccc(-c2nc(C3CCN(C(C)=O)CC3)n3ccc(Cl)cc23)c1	77*	0	0	2	7	13
CCOc1cccc(OCCOCCNCCCOC)c1	23	-2	0	-15	.	.
COc1cccc(CN2CCN(C(=O)c3ccncc3)CC2)c1	81*	0	0	0	26	-15
Cc1ccc2nc(NS(=O)(=O)c3ccc(O)c(C(=O)O)c3)sc2c1	65*	-3	0	10	26	13
Cc1ccccc1C(=O)n1sc(=O)c2ccccc21	28	-3	0	-4	.	.
Fc1cccc(CN2CCN(CC3CC4C=CC3C4)CC2)c1 (stereo unspecified)	71*	0	0	5	-3	-2
COc1cccc(CNC(=O)c2cc3cccnc3n(C)c2=O)c1	-9	0	0	0	.	.
COc1cccc(OC)c1C(=O)NCc1nc(-c2ccc(C)cc2)no1	6	3	0	9	.	.
CCC(=O)c1ccccc1OCCN1CCN(CC)CC1	68*	3	0	-2	15	18
O=c1nc2scc(CO)n2c2sc3c(c12)CCCC3	3	1	0	0	.	.
COc1ccc(-n2nnnc2SCC(=O)c2ccc3c(c2)OCCO3)cc1	-11	0	0	1	.	.
O=C(c1ccccn1)N1CCN(c2ccc(-c3ccccn3)nn2)CC1	123*	-1	-1	-10	112*	101*
CCOc1ccccc1/C=C1\NC(=S)NC1=O	4	-1	0	-10	.	.
O=C(c1cccc(F)c1)N1CCN(Cc2ccncc2)CC1	78*	-2	1	-7	64*	-6	AlphaScreen DR=>5.7
COc1cc(C(=O)N2C(=S)C(c3ccccc3)=NC2(C)C)cc(OC)c1OC	0	2	0	11	.	.
CN(C)CCCCOc1ccc([N+](=O)[O-])cc1	77*	1	0	5	5	-1
CC(=O)Nc1cc(-c2ccccc2)nn1Cc1ccc(Cl)cc1	1	1	0	0	.	.
SMILES	MITF primary	GPR151 ag	FBW7 activator	TEAD-YAP inh	MITF confirm	AlphaScreen intf2	others
N#Cc1c(C#N)c(N)n(N)c1N	94*	1	-1	-2	95*	73*
Oc1ccc(CNc2ccccc2F)c2cccnc12	68*	-1	-1	2	70*	100*
Cc1ccc(C)c(C(=O)Nc2ccccc2F)c1	84*	-1	0	-4	14	7
Cn1c(-c2ccc3c(c2)OCO3)cnc1NCc1cccc(F)c1	54*	0	0	-30	-16	-6
CCC(C(=O)N1CCCC1)c1ccccc1 (stereo unspecified)	-12	0	0	2	.	.
CN1CCN(CCCOc2ccccc2C=O)CC1	65*	-1	1	-2	6	17
Cc1cccc(OCC(=O)Nc2ccc3c(c2)CCCN3C(=O)c2cccs2)c1	9	0	0	3	.	.
CC(C)(C)C(=O)NC(=S)Nc1cccc([N+](=O)[O-])c1	58*	-2	0	-3	-8	-3
O=[N+]([O-])c1ccccc1S(=O)(=O)N1CCN(Cc2cccs2)CC1	55*	1	0	-4	9	13
COc1ccc(OCCCCOc2ccc([N+](=O)[O-])cc2)cc1	9	0	0	3	.	.
O=C(Cc1ccccc1)NCCn1ncc2c(N3CCN(c4ccc(F)cc4)CC3)ncnc21	0	1	0	12	.	.
CC(C)N1CCN(Cc2cccn2-c2cccnc2)CC1CCO (stereo unspecified)	2	-1	0	-5	.	.
O=C(Nc1cc(S(=O)(=O)O)cc2cc(S(=O)(=O)O)cc(O)c12)c1ccccc1	81*	-1	0	-3	60*	10	AlphaScreen DR=>6.5
O=C(c1ccccc1F)N1CCN(CC2CC3C=CC2C3)CC1 (stereo unspecified)	39	0	0	5	.	.
Clc1cccc(CN2CCN(CC3CC=CCC3)CC2)c1 (stereo unspecified)	32	1	0	-7	.	.
COc1cccc(C2C(C(=O)Nc3ccccc3C)=C(C)Nc3nnnn32)c1 (stereo unspecified)	-4	1	0	4	.	.
CN1CCN(C2CCN(C(=O)c3ccc(F)cc3)CC2)CC1	57*	0	0	-5	1	0
OCCNc1ccnc(Nc2nccc3ccccc23)n1	71*	0	0	-8	5	37*
Cc1cccc(C)c1-n1c(SCc2ccccc2F)nc2c(sc(=S)n2CCc2ccccc2)c1=O	-13	1	0	-5	.	.
CC1=C(C#N)C(c2cc3c(cc2[N+](=O)[O-])OCO3)C2=C(CCCC2=O)N1 (stereo unspecified)	60*	-1	0	11	80*	-27	AlphaScreen DR=>6.5
